These results are taken from the supplement of paper PMC9135407.

Structures are written as SMILES. Where “and” joins values, the source holds several entries; their conditions need not be identical. Equal entries are not always repeated. Structures can show the parent of a compound that is named as a salt. About 620 (11%) of roughly 5,800 compounds showed activity. What follows is part of a selection rich in actives, with near analogues and random picks from the rest. Unmarked numbers belong to inactive results.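 Rule for the calls: active = score above a cut-off or among the top three wells of a plate; in these data no inactive exceeds 0.85.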

The test system of this assay is primary human hepatic stellate cells (donor 1). As to the kind of experiment: scaled lipid accumulation score (0 = DMSO-like, 1 = nortriptyline-like); higher = stronger HSC inactivation (lipid re-accumulation), active = hit call of the paper. Conditions: 48 h.
Where [1] appears, read: library stock concentration: 3.33 mM.
[2] abbreviates: library stock concentration: 10 mM.
[3] abbreviates: library stock concentration: 1 mM.
Setting [4] is: library stock concentration: 400 uM.
Setting [5] is: library stock concentration: 80 uM.
Setting [6] is: library stock concentration: 2 mM.

Regarding `Cn1cc(-c2cnn3c(N)c(Br)c([C@@H]4CCCNC4)nc23)cn1`, the “scaled lipid accumulation score” value is ≤ 0 under setting [1] and 0.521 under setting [2].

Regarding `CCCCCCCCCCCCCCCC(=O)N[C@H](CN1CCOCC1)[C@H](O)c1ccccc1` (racemic), the “scaled lipid accumulation score” value under setting [3] was ≤ -0.021.

Consider `CCCCC[C@H](O)/C=C/[C@H]1[C@H](O)CC(=O)[C@@H]1CCCCCCCO` [Prostaglandin E1 Alcohol], for which, under setting [3], the “scaled lipid accumulation score” value is 0.129.

In the case of `O=C1C(c2ccccc2)N(c2ccc(Br)cc2)C(=O)N1c1ccc(Br)cc1` (stereo unspecified), the “scaled lipid accumulation score” value under setting [3] is ≤ 0.

As for `CC[C@H](C)C(=O)O[C@H]1C[C@H](O)C=C2C=C[C@H](C)[C@H](CC[C@@H]3C[C@@H](O)CC(=O)O3)[C@H]21` [Pravastatin lactone], the “scaled lipid accumulation score” value (library stock concentration: 4.9 mM) is ≤ 0.

For `CCNC(=O)N1CCN(CCCC(c2ccc(F)cc2)c2ccc(F)cc2)CC1` [Amperozide hydrochloride], the “scaled lipid accumulation score” value under setting [2] is 0.661.

In the case of `O=C1NCN(c2ccccc2)C12CCN(CCCC(c1ccc(F)cc1)c1ccc(F)cc1)CC2` [Fluspirilen], the “scaled lipid accumulation score” value is ≤ 0.

`O=C1NCN(c2ccccc2)C12CCN(CCCC(c1ccc(F)cc1)c1ccc(F)cc1)CC2` [Fluspirilene]: the “scaled lipid accumulation score” value under setting [2] is 1.02 (active).

`O=C(Nc1ccc(C(F)(F)F)cn1)N1CCN(c2ncccc2C(F)(F)F)CC1`: the “scaled lipid accumulation score” value under setting [2] was 0.012.

As to `CCCC[C@@H](C)/C=C(C)/C=C(\C)C(=O)NC1=C[C@@](O)(/C=C/C=C/C=C/C(=O)NC2=C(O)CCC2=O)[C@@H]2O[C@@H]2C1=O` [Manumycin A], the “scaled lipid accumulation score” value (library stock concentration: 9.1 mM) was 0.793.

For `COc1cc2ncnc(Nc3ccc(F)c(Cl)c3)c2cc1OCCCN1CCOCC1` [Gefitinib (ZD1839, Iressa) (0.4 mM)], the “scaled lipid accumulation score” value under setting [4] is 0.081.

As to `COc1cc2ncnc(Nc3ccc(F)c(Cl)c3)c2cc1OCCCN1CCOCC1` [Gefitinib (ZD1839)] [listing 1 of 2 here], the “scaled lipid accumulation score” value under setting [1] was 0.43.

On to `C=CC(=O)Nc1ccc2ncnc(Nc3cccc(Br)c3)c2c1`, for which the “scaled lipid accumulation score” value runs as follows: under setting [1], 0.014; under setting [2], 0.802.

`COc1cc2ncnc(Nc3ccc(F)c(Cl)c3)c2cc1OCCCN1CCOCC1`: the “scaled lipid accumulation score” value under setting [5] was ≤ -0.003, the “scaled lipid accumulation score” value under setting [4] is ≤ -0.009, the “scaled lipid accumulation score” value under setting [6] was 0.19 and the “scaled lipid accumulation score” value under setting [2] is 0.65.

Regarding `C=CC(=O)Nc1cc2c(Nc3ccc(F)c(Cl)c3)ncnc2cc1C#CC(C)(C)N1CCN(C)CC1`, the “scaled lipid accumulation score” value under setting [4] was 0.879 (active).

In the case of `COc1cc2ncnc(Nc3ccc(F)c(Cl)c3)c2cc1OCCCN1CCOCC1` [Gefitinib (ZD1839, Iressa) (10 mM)], under setting [2], the “scaled lipid accumulation score” value is 0.94 (active).

For `COc1cc2ncnc(Nc3ccc(F)c(Cl)c3)c2cc1OCCCN1CCOCC1` [Gefitinib (ZD1839)] [listing 2 of 2 here], the “scaled lipid accumulation score” value under setting [2] is 1.05 (active).

Take `COc1cc2ncnc(Nc3ccc(F)c(Cl)c3)c2cc1OCCCN1CCOCC1` [Gefitinib (ZD1839, Iressa) (2 mM)]: the “scaled lipid accumulation score” value under setting [6] is 0.864 (active).

Consider `C=CC(=O)Nc1cc2c(Nc3ccc(F)c(Cl)c3)ncnc2cc1OCCCN1CCOCC1` [listing 1 of 2 here], for which the “scaled lipid accumulation score” value was 0.045 under setting [5]; ≤ -0.009 and ≤ -0.005 under setting [4]; 0.07 and ≤ -0.005 under setting [6]; 0.314 under setting [2].

`C=CC(=O)Nc1cc2c(Nc3ccc(F)c(Cl)c3)ncnc2cc1OCCCN1CCOCC1` [listing 2 of 2 here]: the “scaled lipid accumulation score” value under setting [2] was 0.983 (active).

Regarding `COc1cc2ncnc(Nc3ccc(F)c(Cl)c3)c2cc1OCCCN1CCOCC1` [Gefitinib], the “scaled lipid accumulation score” value (library stock concentration: 4.5 mM) is 0.19.

As to `CC(=O)OCC(=O)[C@@]1(O)[C@H](OC(C)=O)C[C@H]2[C@@H]3CCC4=CC(=O)C=C[C@]4(C)[C@@]3(F)[C@@H](O)C[C@@]21C` [Triamcinolone diacetate], the “scaled lipid accumulation score” value under setting [2] was ≤ 0.

As to `COc1ncc(-c2ccc3nccc(-c4ccnnc4)c3c2)cc1NS(=O)(=O)c1ccc(F)cc1F`, the “scaled lipid accumulation score” value runs as follows: under setting [5], ≤ -0.009; under setting [4], ≤ -0.009; under setting [6], ≤ -0.009; under setting [1], 0.066; under setting [2], 0.479 and 0.24.

As for `O=C(Nc1ccccc1)C12CC1C(=NO)c1ccccc1O2` (stereo unspecified), the “scaled lipid accumulation score” value under setting [2] was ≤ -0.006.

As to `Clc1cccc(Nc2nnc(-c3ccccc3)c3ccccc23)c1`, the “scaled lipid accumulation score” value is 0.162 under setting [2] and 0.258 (library stock concentration: 15.1 mM).

Regarding `CCCCCCCCCC(=O)N[C@H](CN1CCOCC1)[C@H](O)c1ccccc1` (racemic) [DL-threo-PDMP (hydrochloride)], the “scaled lipid accumulation score” value under setting [3] was 0.001.

Consider `CCCn1c(=O)c(C)cn2nc(N)nc12`, for which the “scaled lipid accumulation score” value under setting [2] is ≤ 0 and 0.03.

Take `C=C1CC[C@@H]2[C@](C)(CO)[C@H](O)CC[C@@]2(C)[C@@H]1C/C=C1/C(=O)OC[C@H]1O` [Andrographolide]: the “scaled lipid accumulation score” value reads like this: under setting [1], 0.094; under setting [2], 0.785.

As to `C[C@@H]1C[C@H]2[C@@H]3C[C@H](F)C4=CC(=O)C(Cl)=C[C@]4(C)[C@@]3(F)[C@@H](O)C[C@]2(C)[C@@]1(O)C(=O)CO`, under setting [2], the “scaled lipid accumulation score” value was ≤ 0.

Turning to `CC1(C)S[C@@H]2[C@H](NC(=O)[C@H](N)c3ccc(O)cc3)C(=O)N2[C@H]1C(=O)O` [Amoxicillin Sodium], the “scaled lipid accumulation score” value reads like this: under setting [1], ≤ 0; under setting [2], ≤ 0.

For the molecule `CC1(C)S[C@@H]2[C@H](NC(=O)[C@H](N)c3ccc(O)cc3)C(=O)N2[C@H]1C(=O)O`, the “scaled lipid accumulation score” value under setting [2] is 0.145.

Turning to `CC1(C)S[C@@H]2[C@H](NC(=O)[C@H](N)c3ccc(O)cc3)C(=O)N2[C@H]1C(=O)O` [Amoxicillin], the “scaled lipid accumulation score” value was 0.056. Further, the “scaled lipid accumulation score” value under setting [1] was ≤ 0. Also, the “scaled lipid accumulation score” value under setting [2] was 0.044 and ≤ 0.

In the case of `O=C(CCC/C=C\C[C@@H]1C(/C=C/[C@@H](O)COc2cccc(C(F)(F)F)c2)[C@H](O)C[C@@H]1O)NC(CO)CO` (stereo partly specified) [Fluprostenol serinol amide], the “scaled lipid accumulation score” value under setting [3] is ≤ 0.

As to `c1ccc(C2CN3CCSC3=N2)cc1` (single isomer, unassigned; (-)) [(-)-Tetramisole hydrochloride], the “scaled lipid accumulation score” value under setting [2] was ≤ -0.055.

With `CCCCC(C)(O)C/C=C/[C@H]1[C@H](O)CC(=O)[C@@H]1CCCCCCC(=O)OC` (stereo partly specified) [Misoprostol], the “scaled lipid accumulation score” value was ≤ 0 under setting [3] and ≤ 0 (library stock concentration: 5.2 mM).

`CCCCC[C@H](O)/C=C/[C@@H]1[C@@H](CCCCCCC(=O)O)[C@H](O)C[C@@H]1O` [11.beta.-Prostaglandin F1.beta.]: the “scaled lipid accumulation score” value under setting [3] was ≤ 0.

As to `COc1cc2ncnc(Nc3ccc(F)c(Cl)c3)c2cc1OCCCN1CCOCC1` [Iressa], under setting [2], the “scaled lipid accumulation score” value is 0.9 (active).

With `CC(C)[C@H](O)C(=O)O` [(S)-(+)-2-hydroxy-3-Methylbutyric Acid], the “scaled lipid accumulation score” value under setting [3] is ≤ 0.

With `Cc1cc(C)c(/C=C2\C(=O)Nc3ccccc32)[nH]1`, the “scaled lipid accumulation score” value by setting is: under setting [3], ≤ 0; under setting [2], ≤ 0 and 0.011.

Turning to `Cc1cc(C)c(/C=C2\C(=O)Nc3ccccc32)[nH]1` [VEGF Receptor 2 Kinase Inhibitor III], the “scaled lipid accumulation score” value under setting [1] is ≤ 0.

As to `CN(C)c1ccc(/C=C2/C(=O)Nc3ccccc32)cc1`, the “scaled lipid accumulation score” value under setting [2] was ≤ 0 and 0.041; the “scaled lipid accumulation score” value (library stock concentration: 18.9 mM) was 0.01.

`Cc1cc(C)c(/C=C2\C(=O)Nc3ccccc32)[nH]1` [Semaxanib (SU5416)]: the “scaled lipid accumulation score” value was ≤ 0 under setting [1] and 0.145 under setting [2].

Turning to `CC(C)(C)OC(=O)Nc1ccc(-c2cc(C(=O)NCCCCCCC(=O)NO)no2)cc1`, under setting [3], the “scaled lipid accumulation score” value is ≤ 0.

On to `CC(=O)OCC(=O)[C@@]1(O)CC[C@H]2[C@@H]3C[C@H](C)C4=CC(=O)C=C[C@]4(C)[C@H]3[C@@H](O)C[C@@]21C`, for which the “scaled lipid accumulation score” value under setting [2] was ≤ 0.

In the case of `COc1ccc(CCN(C)CCc2ccc(OC)c(OC)c2)cc1OC` [YS-035 hydrochloride], under setting [2], the “scaled lipid accumulation score” value was 0.011 and 0.112.

With `CN1CCN(CCc2ccc(Cl)c(Cl)c2)CC1` [BD 1063 dihydrochloride], under setting [2], the “scaled lipid accumulation score” value was 0.684.

Turning to `Br.Br.CN(CCc1ccc(Cl)c(Cl)c1)CCN1CCCC1` [BD 1008 dihydrobromide], under setting [2], the “scaled lipid accumulation score” value was 0.882 (active).

As for `C[C@H](NCc1ccc(OCc2cccc(F)c2)cc1)C(N)=O` [Safinamide Mesylate], the “scaled lipid accumulation score” value was ≤ 0 under setting [1] and ≤ 0 under setting [2].

As for `CC(C)OC(=O)CCC/C=C/C[C@H]1C(=O)C[C@@H](O)[C@@H]1/C=C/[C@@H](O)COc1cccc(C(F)(F)F)c1` [9-keto Fluprostenol isopropyl ester], under setting [3], the “scaled lipid accumulation score” value is ≤ 0.

`C=C1C[C@@H](O)[C@H](/C=C/[C@@H](O)C(C)(C)CCCC)[C@H]1C/C=C\CCCC(=O)O` [9-deoxy-9-methylene-16,16-dimethyl Prostaglandin E2]: the “scaled lipid accumulation score” value under setting [3] is ≤ 0.

`CCOC(=O)c1cnc2ccc(-c3cncc(NS(=O)(=O)c4ccccc4)c3)cn12` [listing 1 of 2 here]: the “scaled lipid accumulation score” value under setting [1] was 0.492.

With `CCOC(=O)c1cnc2ccc(-c3cncc(NS(=O)(=O)c4ccccc4)c3)cn12` [listing 2 of 2 here], the “scaled lipid accumulation score” value under setting [2] is 0.915 (active).

Turning to `CCCCC[C@H](O)/C=C/[C@H]1C(=O)C[C@H](O)[C@@H]1C/C=C\CCCC(=O)NCCO` [Prostaglandin D2 Ethanolamide], under setting [3], the “scaled lipid accumulation score” value is ≤ 0.

Turning to `CCC(C)C1OC2(CCC1C)CC1CC(CC=C(C)C(OC3CC(OC)C(OC4CC(OC)C(O)C(C)O4)C(C)O3)C(C)C=CC=C3COC4C(O)C(C)=CC(C(=O)O1)C34O)O2` (stereo unspecified) [Ivermectin], the “scaled lipid accumulation score” value is 0.007 under setting [1] and 0.198 under setting [2].

For `CCC(=O)NC[C@H](Cc1ccc(OCCc2nc(-c3ccccc3)oc2C)cc1)N/C(C)=C\C(=O)c1ccc(C(F)(F)F)cc1`, under setting [2], the “scaled lipid accumulation score” value was ≤ -0.001.

`NC[C@H]1CC[C@H](C(=O)Oc2ccc(CCC(=O)O)cc2)CC1`: the “scaled lipid accumulation score” value under setting [2] was ≤ 0.

For the molecule `COC(=O)N[C@@H](C)CNc1nccc(-c2cn(C(C)C)nc2-c2cc(Cl)cc(NS(C)(=O)=O)c2F)n1`, the “scaled lipid accumulation score” value under setting [1] was ≤ -0.009 and the “scaled lipid accumulation score” value under setting [2] is 0.655.

For the molecule `CNCCCC12CCC(c3ccccc31)c1ccccc12.Cl` [Maprotiline HCl], the “scaled lipid accumulation score” value under setting [2] is 1.31 (active).

Regarding `CNCCC[C@]12CC[C@H](c3ccccc31)c1ccccc12.Cl` [Maprotiline hydrochloride], the “scaled lipid accumulation score” value was 0.944 (active).

With `CNCCCC12CCC(c3ccccc31)c1ccccc12.Cl` [Maprotiline hydrochloride] [listing 1 of 2 here], the “scaled lipid accumulation score” value under setting [2] is 1.59 (active).

Consider `CNCCCC12CCC(c3ccccc31)c1ccccc12.Cl` [Maprotiline hydrochloride] [listing 2 of 2 here], for which the “scaled lipid accumulation score” value is, setting by setting: (library stock concentration: 6.4 mM) 1.05 (active); under setting [2], 0.918 (active) and 1.23 (active).
